Records with an inconclusive call do not appear. Values without a mark were called inactive. The source made the active and inactive calls. Calls come from the whole dose curve; as a rule, active = well fitted curve in the direction sought with a large enough effect; inconclusive = small, poorly fitted or top-dose-only effect, or another doubt; inactive = no such curve, though single readings can be large; an effect the other way counts as inactive or inconclusive.
Key:
[1] = Quantitative High-Throughput drug screen in 47 multiple myeloma cell lines against the NCATS MIPE library collection: KMS20_JCRB cell viability assay (AID 1918973); note: nearly all actives have a fitted effect of over 45% in size
Method in brief: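 CellTiter-Glo ATP luminescence gave viability after 48 h compound treatment at 37C of 500 multiple myeloma cells per well. Normalisation used DMSO-only wells as 100% and media-only wells as 0% viability; primary qHTS of approved and investigational drugs.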

[2] = Quantitative High-Throughput drug screen in 47 multiple myeloma cell lines against the NCATS MIPE library collection: KMS26_JCRB cell viability assay (AID 1918975); note: nearly all actives have a fitted effect of over 45% in size
Method in brief: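 qHTS of the MIPE 4.0 collection: 500 myeloma cells/well, 48 h drug exposure at 37C in 5% CO2, then CellTiter-Glo for 5 min at room temperature before luminescence reading.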

[3] = Quantitative High-Throughput drug screen in 47 multiple myeloma cell lines against the NCATS MIPE library collection: MMM1_PLB cell viability assay (AID 1918976); note: nearly all actives have a fitted effect of over 35% in size
Method in brief: (§1)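 Viability after 48 h drug exposure was measured as ATP-dependent luminescence. Cells, 500 per well, sat at 37 °C under 5% CO2; DMSO wells set 100%, media-only wells 0%.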

[4] = Quantitative High-Throughput drug screen in 47 multiple myeloma cell lines against the NCATS MIPE library collection: MOLP8_DSMZ cell viability assay (AID 1918977); note: nearly all actives have a fitted effect of over 45% in size
Method in brief: as §1

[5] = Quantitative High-Throughput drug screen in 47 multiple myeloma cell lines against the NCATS MIPE library collection: NCIH929_DSMZ cell viability assay (AID 1918978); note: nearly all actives have a fitted effect of over 35% in size
Method in brief: as §1

[6] = Quantitative High-Throughput drug screen in 47 multiple myeloma cell lines against the NCATS MIPE library collection: OCIMY1_PLB cell viability assay (AID 1918979); note: nearly all actives have a fitted effect of over 35% in size
Method in brief: as §1

[7] = Quantitative High-Throughput drug screen in 47 multiple myeloma cell lines against the NCATS MIPE library collection: MM1S_ATCC cell viability assay (AID 1918980); note: nearly all actives have a fitted effect of over 45% in size
Method in brief: as §1

[8] = Quantitative High-Throughput drug screen in 47 multiple myeloma cell lines against the NCATS MIPE library collection: MM1R_ATCC cell viability assay (AID 1918981); note: nearly all actives have a fitted effect of over 35% in size
Method in brief: as §1

[9] = Quantitative High-Throughput drug screen in 47 multiple myeloma cell lines against the NCATS MIPE library collection: LP1_DSMZ cell viability assay (AID 1918982); note: nearly all actives have a fitted effect of over 35% in size
Method in brief: as §1

[10] = Quantitative High-Throughput drug screen in 47 multiple myeloma cell lines against the NCATS MIPE library collection: KMS28PE_JCRB cell viability assay (AID 1918983); note: nearly all actives have a fitted effect of over 35% in size
Method in brief: as §1

[11] = Quantitative High-Throughput drug screen in 47 multiple myeloma cell lines against the NCATS MIPE library collection: KMS34_JCRB cell viability assay (AID 1918985); note: nearly all actives have a fitted effect of over 40% in size
Method in brief: as §1

[12] = Quantitative High-Throughput drug screen in 47 multiple myeloma cell lines against the NCATS MIPE library collection: OCIMY7_PLB cell viability assay (AID 1918987); note: nearly all actives have a fitted effect of over 65% in size
Method in brief: as §1

[13] = Quantitative High-Throughput drug screen in 47 multiple myeloma cell lines against the NCATS MIPE library collection: OCIMY5_PLB cell viability assay (AID 1918988); note: nearly all actives have a fitted effect of over 65% in size
Method in brief: as §1

[14] = Quantitative High-Throughput drug screen in 47 multiple myeloma cell lines against the NCATS MIPE library collection: OPM1_PLB cell viability assay (AID 1918989); note: nearly all actives have a fitted effect of over 40% in size
Method in brief: as §1

[15] = Quantitative High-Throughput drug screen in 47 multiple myeloma cell lines against the NCATS MIPE library collection: SKMM1_PLB cell viability assay (AID 1919863); settings: SKMM1 myeloma viability, CellTiter-Glo ATP, 48 h; viability: stronger effect = lower value; note: nearly all actives have a fitted effect of over 35% in size
Method in brief: as §1

[16] = Quantitative High-Throughput drug screen in 47 multiple myeloma cell lines against the NCATS MIPE library collection: U266_ATCC cell viability assay (AID 1919864); note: nearly all actives have a fitted effect of over 35% in size
Method in brief: as §1

[17] = Quantitative High-Throughput drug screen in 47 multiple myeloma cell lines against the NCATS MIPE library collection: XG6_PLB cell viability assay (AID 1919865); note: nearly all actives have a fitted effect of over 40% in size
Method in brief: as §1

[18] = Quantitative High-Throughput drug screen in 47 multiple myeloma cell lines against the NCATS MIPE library collection: XG1_PLB cell viability assay (AID 1919866); note: nearly all actives have a fitted effect of over 35% in size
Method in brief: as §1

[19] = Quantitative High-Throughput drug screen in 47 multiple myeloma cell lines against the NCATS MIPE library collection: L363_DSMZ cell viability assay (AID 1918984); note: nearly all actives have a fitted effect of over 40% in size
Method in brief: as §1
Potency is the fitted concentration of half-maximal effect.

SMILES	Potency [1]	Potency [2]	Potency [3]	Potency [4]	Potency [5]	Potency [6]	Potency [7]	Potency [8]	Potency [9]	Potency [10]	Potency [11]	Potency [12]	Potency [13]	Potency [14]	Potency [15]	Potency [16]	Potency [17]	Potency [18]	Potency [19]
C[C@@]12O[C@@H](C[C@]1(O)CO)n1c3ccccc3c3c4c(c5c6ccccc6n2c5c31)CNC4=O	0.148 µM (active)	5.9 µM (active)	3.32 µM (active)	0.209 µM (active)	0.469 µM (active)	2.35 µM (active)	1.05 µM (active)	0.833 µM (active)	5.26 µM (active)	2.09 µM (active)	0.526 µM (active)	0.0662 µM (active)	0.526 µM (active)	0.264 µM (active)	5.26 µM (active)	2.09 µM (active)	0.209 µM (active)	0.132 µM (active)	–
Cc1cnc(Nc2ccc(F)cc2Cl)nc1-c1c[nH]c(C(=O)N[C@H](CO)c2cccc(Cl)c2)c1	3.32 µM (active)	20.9 µM (active)	16.6 µM (active)	23.5 µM (active)	16.6 µM (active)	26.4 µM (active)	16.6 µM (active)	16.6 µM (active)	18.7 µM (active)	–	23.5 µM (active)	4.69 µM (active)	18.7 µM (active)	20.9 µM (active)	20.9 µM (active)	20.9 µM (active)	3.72 µM (active)	13.2 µM (active)	1.32 µM (active)
CN(c1ncccc1CNc1nc(Nc2ccc3c(c2)CC(=O)N3)ncc1C(F)(F)F)S(C)(=O)=O	3.32 µM (active)	7.43 µM (active)	7.43 µM (active)	4.18 µM (active)	2.96 µM (active)	13.2 µM (active)	6.62 µM (active)	–	8.33 µM (active)	9.35 µM (active)	8.33 µM (active)	–	5.26 µM (active)	4.69 µM (active)	14.8 µM (active)	9.35 µM (active)	3.72 µM (active)	3.32 µM (active)	2.64 µM (active)
O=C(CCCCCCC(=O)Nc1ccc([C@H]2O[C@@H](CSc3nc(-c4ccccc4)c(-c4ccccc4)o3)C[C@@H](c3ccc(CO)cc3)O2)cc1)NO	6.62 µM (active)	23.5 µM (active)	13.2 µM (active)	14.8 µM (active)	9.35 µM (active)	18.7 µM (active)	–	16.6 µM (active)	11.8 µM (active)	–	6.62 µM (active)	8.33 µM (active)	11.8 µM (active)	8.33 µM (active)	23.5 µM (active)	13.2 µM (active)	14.8 µM (active)	10.5 µM (active)	–
CCS(=O)(=O)c1cccc(-c2cc(C(=O)NC3CCN(C)CC3)c(C)c3[nH]c4ncc(C)cc4c23)c1	1.32 µM (active)	2.96 µM (active)	4.18 µM (active)	1.05 µM (active)	1.18 µM (active)	–	1.66 µM (active)	1.66 µM (active)	7.43 µM (active)	–	0.935 µM (active)	4.18 µM (active)	1.48 µM (active)	0.59 µM (active)	8.33 µM (active)	0.935 µM (active)	0.833 µM (active)	0.526 µM (active)	1.48 µM (active)
O=c1[nH]nc(Sc2ncc([N+](=O)[O-])s2)n1-c1ccc2c(c1)OCCO2	2.09 µM (active)	1.48 µM (active)	2.96 µM (active)	1.48 µM (active)	0.833 µM (active)	3.72 µM (active)	2.35 µM (active)	–	6.62 µM (active)	3.32 µM (active)	2.09 µM (active)	0.935 µM (active)	2.96 µM (active)	2.09 µM (active)	4.18 µM (active)	2.64 µM (active)	2.09 µM (active)	2.09 µM (active)	3.72 µM (active)
COc1cc(=C2C=c3ccccc3=N2)[nH]c1=Cc1[nH]c(C)cc1C	7.43 µM (active)	2.35 µM (active)	2.09 µM (active)	0.469 µM (active)	5.26 µM (active)	3.72 µM (active)	4.18 µM (active)	1.05 µM (active)	0.743 µM (active)	1.66 µM (active)	1.48 µM (active)	1.48 µM (active)	0.833 µM (active)	5.9 µM (active)	4.18 µM (active)	5.26 µM (active)	5.9 µM (active)	2.09 µM (active)	–
O=C(c1cncc(Br)c1)N1CCC(N2CCCC2)CC1	inactive	inactive	inactive	inactive	inactive	–	inactive	inactive	inactive	–	–	inactive	–	–	–	inactive	inactive	inactive	inactive

Reference: PubChem BioAssay (NCATS)
